Compound activity (PubChem BioAssay)
miR-122 inh = raises miR-122 sensor activity in Huh7 cells. Huh7 psiCHECK-miR122 Renilla luciferase sensor, 48 h. activation, % at 12.5 µM. hit rate 0.14% among 340,000. AID 623901;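 active means mean activation of 30% or more, with every replicate also reaching 30%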;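 further: higher luciferase signal means stronger suppression of miR-122 activity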
Each line names hits and unclear results; the compound was inactive in the other large screens. The entries come from a sample that favours hits as a whole.

Cc1ccc(S(=O)(=O)Nc2cccc3cccnc23)c([N+](=O)[O-])c1	none
C[C@H]1CN([C@@H](C)CO)C(=O)c2cc(C#CC3(O)CCCC3)cnc2O[C@H]1CN(C)S(=O)(=O)c1ccc(F)cc1	none
CCN1CCN(Cc2ccc(NC(=O)c3ccc(C)c(NC(=O)c4c[nH]c5cc(C(F)(F)F)ccc5c4=O)c3)cc2C(F)(F)F)CC1	miR-122 inh 33
CCC(=O)N(C)C[C@@H]1Oc2ncc(C#C[C@H](C)O)cc2C(=O)N([C@H](C)CO)C[C@H]1C	none
CO[C@@H]1CN(C)C(=O)c2cc(NS(=O)(=O)c3ccccc3)ccc2OC[C@@H](C)N(C)C[C@@H]1C	none
C[C@H](CO)N1C[C@H](C)[C@@H](CN(C)C(=O)c2cccc(F)c2)Oc2ncc(-c3cccc(F)c3)cc2C1=O	none
C[C@@H](O)C#Cc1ccc2c(c1)O[C@H](CN(C)Cc1cncnc1)[C@@H](C)CN([C@@H](C)CO)S2(=O)=O	none
CCOc1ccc2nc(NS(=O)(=O)c3cccs3)sc2c1	miR-122 inh 33.9
COc1ccccc1C#Cc1ccc2c(c1)O[C@H](CN(C)Cc1cncnc1)[C@@H](C)CN([C@H](C)CO)S2(=O)=O	none
CCOc1ccc(S(=O)(=O)Nc2cccc(Cl)c2)cc1	none
CCC(=O)Nc1ccc2c(c1)OC[C@H](C)N(CCC(F)(F)F)C[C@@H](C)[C@H](OC)CN(C)C2=O	none
C[C@H](O)C#Cc1ccc2c(c1)O[C@@H](CN(C)Cc1ccc(-c3ccccc3)cc1)[C@@H](C)CN([C@@H](C)CO)S2(=O)=O	miR-122 inh 38
C[C@H](CO)N1C[C@H](C)[C@H](CN(C)Cc2cccc(C(=O)O)c2)Oc2ncc(C#CCc3ccccc3)cc2C1=O	none
C[C@@H]1CN([C@H](C)CO)C(=O)c2cc(C#C[C@@H](C)O)cnc2O[C@H]1CN(C)C(=O)CN(C)C	none
C[C@@H]1CN([C@H](C)CO)C(=O)c2cc(-c3cccnc3)cnc2O[C@@H]1CN(C)C(=O)C1CC1	none
CC(C)C#Cc1ccc2c(c1)O[C@@H](CN(C)CC1CCCC1)[C@H](C)CN([C@@H](C)CO)S2(=O)=O	none
C[C@H]1CN([C@@H](C)CO)C(=O)c2cc(C#CCc3ccccc3)cnc2O[C@@H]1CN(C)C(=O)C1CCCCC1	none
C[C@@H]1CN([C@H](C)CO)S(=O)(=O)c2ccc(C#C[C@@H](C)O)cc2O[C@@H]1CN(C)Cc1cncnc1	none
COc1cccc(-c2cnc3c(c2)C(=O)N([C@@H](C)CO)C[C@H](C)[C@@H](CN(C)Cc2cccnc2)O3)c1	none
C[C@H](CO)N1C[C@H](C)[C@H](CN(C)Cc2ccccn2)Oc2ncc(C#Cc3ccc(F)cc3)cc2C1=O	none
C[C@@H]1CN([C@@H](C)CO)C(=O)c2cc(C3=CCCCC3)cnc2O[C@@H]1CN(C)Cc1ccccc1C(=O)O	none
Oc1ccc2ccccc2c1/C=N/Nc1nnc(-c2ncc[nH]2)c2ccccc12	miR-122 inh 61
C[C@H]1CN([C@@H](C)CO)C(=O)c2cc(-c3ccncc3)cnc2O[C@@H]1CN(C)C(=O)C1CCOCC1	none
CCC(=O)Nc1ccc2c(c1)OC[C@H](C)N(C(=O)c1ccccn1)C[C@H](C)[C@@H](OC)CN(C)C2=O	none
CCC(=O)N(C)C[C@H]1Oc2ncc(C#CC3(O)CCCC3)cc2C(=O)N([C@H](C)CO)C[C@H]1C	none
Cc1cc(C)cc(OCC(O)CN2CCC(CN3C(=O)c4cccc5cccc(c45)C3=O)CC2)c1 (stereo unspecified)	miR-122 inh 67
Cc1nn(C)cc1NC(=O)C[C@@H]1CC[C@H]2[C@@H](COc3ccc(NC(=O)Nc4cccc(Cl)c4)cc3C(=O)N2C)O1	miR-122 inh 48
Cc1ccc(-c2ccc3c(c2)O[C@@H](CN(C)Cc2cccc(C(=O)O)c2)[C@H](C)CN([C@H](C)CO)S3(=O)=O)cc1	none
CC(=O)N1[C@H](CNC(=O)CN(C)C)[C@@H](c2ccc(C3=CCCCC3)cc2)[C@@H]1CO	none
C[C@H]1CN([C@@H](C)CO)C(=O)c2cc(C#CC3(O)CCCC3)cnc2O[C@H]1CN(C)S(C)(=O)=O	none
COCC(=O)N(C)C[C@H]1Oc2cc(-c3ccccc3F)ccc2S(=O)(=O)N([C@H](C)CO)C[C@H]1C	miR-122 inh 46
C[C@H](CO)N1C[C@H](C)[C@H](CN(C)C(=O)Nc2ccccc2)Oc2ncc(-c3ccccc3)cc2C1=O	none
C[C@H]1CN([C@@H](C)CO)C(=O)c2cc(C#Cc3ccc(F)cc3)cnc2O[C@@H]1CN(C)C(=O)c1ccccc1F	none
C/C=C/c1ccc2c(c1)O[C@H](CN(C)C(=O)c1cccnc1)[C@@H](C)CN([C@@H](C)CO)S2(=O)=O	none
CCCNC(=O)Nc1ccc2c(c1)OC[C@@H](C)NC[C@H](C)[C@@H](OC)CN(C)C2=O	none
C[C@@H]1CN([C@@H](C)CO)C(=O)c2cc(C#Cc3ccccc3)cnc2O[C@H]1CN(C)Cc1ccccn1	none
C[C@H]1CN([C@@H](C)CO)C(=O)c2cc(-c3cccc(C(=O)N(C)C)c3)cnc2O[C@H]1CN(C)S(=O)(=O)c1ccc(F)cc1	none
C[C@H](CO)N1C[C@H](C)[C@@H](CN(C)Cc2ccccn2)Oc2ncc(-c3ccc(F)cc3)cc2C1=O	none
C[C@@H]1CN([C@H](C)CO)C(=O)c2cc(-c3ccccc3F)cnc2O[C@H]1CN(C)C(=O)C1CCCCC1	none
